This test concerns Aerobactin synthetase IucA (Klebsiella pneumoniae hvKP1). Kind of test: Biochemical IucA enzyme inhibition primary screen of the Spectrum library (AID 1346200).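 Further: 100% = wells without compound and 0% = wells lacking enzyme.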 The settings on record: malachite green pyrophosphate, A620, at 8 µM, active compounds read low.

A number with no mark means an inactive call. How the calls were made is not given here. Positions of bridges follow the written chain, without caps; N, C: chain ends. Non-standard residues stand in square brackets, D forms with d. Residues, ends and D or L forms follow the SMILES beside them. ξ: configuration not given here. *: point of attachment. ξDab(CH2SO3H) = NC(CCNCS(=O)(=O)O)C(=O)O; Heptanoyl(6-Me) = CC(C)CCCCC(=O)*; Dab = NCC[CH](N)C(=O)O

For the compound `O=C(O)c1nc2cc(Cl)c(Cl)cc2[nH]c1=O`, the activity remaining is 92.7%.

As for `COc1cc(-c2coc3cc(OCc4ccccc4)c(OC)c(O)c3c2=O)cc(O)c1OC`, the activity remaining was 122%.

Regarding `O=c1ccc2ccccc2o1`, the activity remaining is 124%.

With `O=C(O)c1cn(-c2ccc(F)cc2)c2cc(N3CCNCC3)c(F)cc2c1=O`, the activity remaining is 118%.

As for `C[C@@H]1O[C@@H](O[C@H]2[C@@H](Oc3cc(O)c4c(c3)O[C@H](c3ccc(O)cc3)CC4=O)O[C@H](CO)[C@@H](O)[C@@H]2O)[C@H](O)[C@H](O)[C@H]1O`, the activity remaining is 117%.

For the compound `COC1(C)CCC2OC2(C)CCC2C1CC2(C)C` (stereo not given), the activity remaining is 113%.

As for `CCCCOc1cc(C(=O)NCCN(CC)CC)c2ccccc2n1`, the activity remaining was 103%.

Regarding `O=C(O)c1cccnc1`, the activity remaining is 120%.

With `CC(C)CCCC(C)[C@H]1CCC2C3CC[C@H]4CC(=O)CC[C@]4(C)C3CC[C@@]21C` (stereo not given in full), the activity remaining is 102%.

For `O=c1oc2c(O)c(O)cc3c(=O)oc4c(O)c(O)cc1c4c23`, the activity remaining is 91.8%.

`C#CCCCCCCCCCCCC(O)CC(O)COC(C)=O` (stereo not given): the activity remaining is 109%.

`CC(=O)O[C@H]1C[C@@H](OC(C)=O)C(C)(C)C2CC(=O)[C@]3(C)C(CC[C@@]4(C)[C@H](C(=O)O)OC(=O)C5OC543)[C@]21C` (stereo not given in full): the activity remaining was 122%.

Consider `O=C1CN(/N=C/c2ccc([N+](=O)[O-])o2)C(=O)N1`, for which the activity remaining is 78.3%.

With `CCCOc1ccc(C(=O)OCCN(CC)CC)cc1N`, the activity remaining is 109%.

`Cc1cc(O)c(C)c(O)c1C(=O)O`: the activity remaining was 121%.

Consider `Nc1ccc(C(=O)O)cc1`, for which the activity remaining was 124%.

As for `COc1cc(O)c2c(=O)cc(C)oc2c1CC=C(C)C`, the activity remaining is 83.4%.

In the case of `COC1C(O)C(O)C(O)[C@@H](O)C1O` (stereo not given in full), the activity remaining is 106%.

With `COc1ccccc1OCC(O)CO` (stereo not given), the activity remaining was 94.5%.

Consider `CCC(C)C1NC(=O)C(CCNCS(=O)(=O)O)NC(=O)C(NC(=O)C(CCNCS(=O)(=O)O)NC(=O)C(NC(=O)C(CCNCS(=O)(=O)O)NC(=O)CCCCC(C)C)C(C)O)CCNC(=O)C(C(C)O)NC(=O)C(CCNCS(=O)(=O)O)NC(=O)C(CCNCS(=O)(=O)O)NC(=O)C(C(C)CC)NC1=O` (stereo not given) ({Heptanoyl(6-Me)}-[ξDab(CH2SO3H)]T[ξDab(CH2SO3H)][Dab][ξDab(CH2SO3H)]II[ξDab(CH2SO3H)][ξDab(CH2SO3H)]T; lactam 4-C; configuration not given here), for which the activity remaining was 120%.

Regarding `COc1cc2ccc(=O)oc2c(OC)c1OC`, the activity remaining is 124%.

For `CC(=O)OCC(=O)[C@H]1CCC2C3CC=C4C[C@@H](O)CC[C@]4(C)C3CC[C@@]21C` (stereo not given in full), the activity remaining is 92.3%.

For `CCCOc1ccc2nc(NC(=O)OC)[nH]c2c1`, the activity remaining is 98.2%.

As for `CC(C)c1nc(N(C)S(C)(=O)=O)nc(-c2ccc(F)cc2)c1/C=C/[C@@H](O)C[C@@H](O)CC(=O)O`, the activity remaining is 124%.

Take `COc1ccc(CN(CCN(C)C)c2ncccn2)cc1`: the activity remaining is 120%.

For the compound `CCOC(=O)OC(C)OC(=O)C1N2C(=O)C(NC(=O)[C@H](N)c3ccccc3)C2SC1(C)C` (stereo not given in full), the activity remaining was 104%.

Turning to `Cn1c(=O)[nH]c2nc[nH]c2c1=O`, the activity remaining is 79.5%.

With `CC1(C)CC2C1CC[C@]1(C)CCC3C(C(=O)O)CC(=O)O[C@@]32C1` (stereo not given in full), the activity remaining was 92.5%.

Turning to `O=C1c2c(O)cccc2Cc2cccc(O)c21`, the activity remaining was 92.3%.

As to `COC(=O)c1c(C)cc(OC)cc1O`, the activity remaining was 98.9%.

`COc1cc(OC)c2c(OC)c(-c3ccc4c(c3)OCO4)c(=O)oc2c1`: the activity remaining was 95.4%.

Regarding `COC(=O)/C(=C1\OC(=O)C(c2ccccc2)C1=O)c1ccccc1` (stereo not given), the activity remaining was 106%.

For the compound `CN(C)C(=N)N=C(N)N`, the activity remaining is 120%.

On to `CCN1CCCC(OC(=O)C(c2ccccc2)c2ccccc2)C1` (stereo not given), for which the activity remaining is 110%.

For the compound `CC(N)CCCC(C)(C)O` (stereo not given), the activity remaining was 123%.

Turning to `C[N+]1(C)C[C@H](O)[C@H](C(=O)[O-])C1`, the activity remaining was 94.3%.

`Cc1cc(=O)[nH]c(=S)[nH]1`: the activity remaining was 95.7%.

For `COc1cc(O)c(C(=O)c2ccccc2)cc1O`, the activity remaining is 107%.

As to `COc1cccc(OC)c1C(=O)N[C@@H]1C(=O)N2[C@@H]1SC(C)(C)[C@@H]2C(=O)O`, the activity remaining was 85.9%.

`CC(C(=O)O)c1ccc(-c2ccccc2)c(F)c1` (stereo not given): the activity remaining was 104%.

For the compound `CC(=O)OC[C@H]1O[C@@H](Oc2cc(OC(C)=O)c3c(=O)cc(-c4ccc(OC(C)=O)cc4)oc3c2)[C@H](OC(C)=O)[C@@H](OC(C)=O)[C@@H]1OC(C)=O`, the activity remaining was 92.5%.

As to `CC(CCC(=O)O)[C@H]1CCC2C3C[C@H](O)[C@@H]4C[C@H](O)CC[C@]4(C)C3CC[C@@]21C` (stereo not given in full), the activity remaining is 104%.

On to `Cc1occc(=O)c1O`, for which the activity remaining is 102%.

With `O=c1c(-c2ccccc2)coc2cc(O)cc(O)c12`, the activity remaining was 109%.

`C=CCc1ccc(OC(=O)c2ccccc2)c(OC)c1`: the activity remaining is 95.9%.

Turning to `CCOc1ccc(Cc2nccc3cc(OCC)c(OCC)cc23)cc1OCC`, the activity remaining was 109%.

Consider `O=C(O)c1cc(O)c2c(c1)C(=O)c1cc(O)cc(O)c1C2=O`, for which the activity remaining is 99.8%.

On to `CC1=C2[C@H]([C@@H](C)CC[C@@H]2/C=C(\C)C(=O)O)[C@@H](O)C1`, for which the activity remaining is 116%.

As to `COc1cc(C(=O)O[C@H]2CC[C@@]3(C)[C@@H]4CC[C@H]5[C@]6(O)C[C@H](O)[C@@]7(O)[C@@H](CN8C[C@@H](C)CC[C@H]8[C@@]7(C)O)[C@]6(O)C[C@@]53OC24O)cc(OC)c1OC`, the activity remaining was 123%.

As to `CC(=O)OC1CCC2(O)CC1(C)CCC1C2CC1(C)C` (stereo not given), the activity remaining is 107%.

With `O=C(O)CN(CCN(CC(=O)O)CC(=O)O)CC(=O)O`, the activity remaining was 108%.

Consider `CCCCc1nc(Cl)c(CO)n1Cc1ccc(-c2ccccc2-c2nn[nH]n2)cc1`, for which the activity remaining is 110%.

Take `CC(=O)O[C@H]1C(=O)[C@@]2(C)C([C@H](OC(=O)c3ccccc3)[C@]3(O)C[C@H](OC(=O)[C@H](O)[C@@H](NC(=O)c4ccccc4)c4ccccc4)C(C)=C1C3(C)C)[C@]1(OC(C)=O)CO[C@@H]1C[C@@H]2O` (stereo not given in full): the activity remaining is 90.9%.

For `CC(=O)OCC(COC(C)=O)OC(C)=O`, the activity remaining was 126%.

As for `CCCCC(=O)O[C@]1(C(=O)CO)CCC2C3CCC4=CC(=O)CC[C@]4(C)C3[C@@H](O)C[C@@]21C` (stereo not given in full), the activity remaining was 111%.

With `COc1ccc(-c2coc3c(OC)c(OC)cc(O)c3c2=O)cc1`, the activity remaining is 105%.

Regarding `CCN(CC)CCNC(=O)COc1ccc(OC)cc1`, the activity remaining was 108%.

As for `CC(=O)c1c(O)c(C)c(O)c2c1OC1=CC(=O)C(C(C)=O)C(=O)C12C` (stereo not given), the activity remaining was 94.6%.

On to `CC(=O)O[C@H]1CC[C@@]2(C)C(CC[C@]3(C)C2CC=C2C4CC(C)(C)CC[C@]4(C)CC[C@]23C)C1(C)C` (stereo not given in full), for which the activity remaining is 102%.

With `C[C@@H]1OC(O[C@H]2[C@H](OC(=O)[C@]34CCC(C)(C)CC3C3=CCC5[C@@]6(C)CC[C@H](OC7O[C@@H](C)[C@H](O[C@@H]8OC[C@@H](O)[C@H](O)[C@H]8O)[C@@H](O)[C@H]7O)C(C)(C)C6CC[C@@]5(C)[C@]3(C)CC4O)OC[C@H](O)[C@H]2O)[C@H](O)[C@H](O)[C@H]1O[C@@H]1O[C@H](CO)[C@@H](O)[C@H](O)[C@H]1O` (stereo not given in full), the activity remaining was 99.8%.

Regarding `CC1=C(/C=C/C(C)=C/C=C/C(C)=C/C=C/C=C(C)/C=C/C=C(C)/C=C/C(=O)[C@]2(C)C[C@@H](O)CC2(C)C)C(C)(C)C[C@H](O)C1`, the activity remaining was 108%.

`CCc1c2c(nc3ccc(OC(=O)N4CCC(N5CCCCC5)CC4)cc13)-c1cc3c(c(=O)n1C2)COC(=O)[C@]3(O)CC`: the activity remaining is 90%.

For `O=c1ccc2ccc(O)cc2o1`, the activity remaining was 94.5%.

As for `Oc1cc2c(cc1O)C(c1ccccc1)CNCC2` (stereo not given), the activity remaining was 88.1%.

Take `CC(C)(C)NCC(O)COc1cccc2c1C[C@H](O)[C@H](O)C2` (stereo not given in full): the activity remaining is 103%.

For the compound `C[C@]12CC[C@H](O)CC1=CCC1C2CC[C@]2(C)C(=O)CCC12` (stereo not given in full), the activity remaining was 103%.

On to `CC(=O)O[C@H]1CC[C@]2(C)C3CC(=O)[C@]4(C)C(C(C)=O)=CCC4C3CC[C@H]2C1` (stereo not given in full), for which the activity remaining was 101%.

Consider `C[C@H](CC(=O)C1OC1(C)C)[C@H]1C(=O)C[C@@]2(C)C3=CCC4C(C)(C)[C@@H](O[C@@H]5OC[C@@H](O)[C@H](O)[C@H]5O)CC[C@@]45C[C@@]35[C@@H](O)C[C@]12C` (stereo not given in full), for which the activity remaining was 91.8%.

Take `CCC(CCC(C)[C@H]1CCC2C3CC=C4C[C@@H](O)CC[C@]4(C)C3CC[C@@]21C)C(C)C` (stereo not given in full): the activity remaining was 114%.

`O[N+]1=CC=CCC1=S.On1ccccc1=S.[Zn]`: the activity remaining is 92.5%.

Turning to `CC(C)(Oc1ccc(CCNC(=O)c2ccc(Cl)cc2)cc1)C(=O)O`, the activity remaining is 96.6%.

On to `CN1CCN(CCC=C2c3ccccc3Sc3ccc(S(=O)(=O)N(C)C)cc32)CC1`, for which the activity remaining is 116%.

`CC(=O)O[C@H]1C[C@@H](OC(C)=O)C(C)(C)C2C[C@@H](OC(C)=O)[C@@]3(C)C4=CC(=O)O[C@@H](c5ccoc5)[C@]4(C)CCC3[C@]21C` (stereo not given in full): the activity remaining was 102%.

For `COc1ccc(-c2coc3cc(OC)cc(OC)c3c2=O)cc1`, the activity remaining is 103%.

Take `CCC(=O)O[C@H](CC(=O)O)C[N+](C)(C)C`: the activity remaining was 107%.

As to `COc1ccc(-c2oc3cc(OC)c(OC)c(OC)c3c(=O)c2OC)cc1OC`, the activity remaining is 83.1%.

As to `CN1CCCN=C1COC(=O)C(O)(c1ccccc1)C1CCCCC1` (stereo not given), the activity remaining is 108%.

Take `CC1(C)C(=O)C=C[C@@]2(C)C1CC(=O)[C@]1(C)C2CC[C@@]2(C)[C@H](c3ccoc3)OC(=O)[C@H]3O[C@]321` (stereo not given in full): the activity remaining was 116%.

Turning to `CC[C@]12C=CCN3CC[C@@]4(c5ccc(OC)cc5N(C)C4[C@@](O)(C(=O)OC)[C@@H]1OC(C)=O)[C@@H]32` (stereo not given in full), the activity remaining is 112%.

As for `CC(=O)O[C@@H]1CC2C(C)(C)C=CC(=O)[C@]2(C)C2CC[C@@]3(C)[C@H](c4ccoc4)OC(=O)C4OC43[C@@]21C` (stereo not given in full), the activity remaining is 119%.

Values taken from PubChem BioAssay.
